The structures appear in SMILES notation. The panel holds about 83,000 compounds, 20% with a hit somewhere; the sample as a whole holds those more often.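 Single-concentration screen, 48 h exposure, 96-well plates. Endpoint: percent growth. Below 10 = active.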 Unmarked numbers belong to inactive results. Activity calls are given as the source filed them.

Test systems include K-562 leukemia; MDA-MB-231 breast; RXF 393 renal; SF-268 CNS; SF-295 CNS; SF-539 CNS; UACC-257 melanoma; M14 melanoma; HCT-15 colon; HT29 colon; SNB-75 CNS; SNB-19 CNS; PC-3 prostate; SK-MEL-5 melanoma; UACC-62 melanoma; LOX IMVI melanoma; SK-MEL-28 melanoma; SK-MEL-2 melanoma; U251 CNS; MALME-3M melanoma.
Common to all, as to assay: NCI-60 one-dose screen, 48 h (100 = growth as untreated, 0 = no growth, -100 = all killed)
What all share (conditions): 10 µM

With `COc1ccc2c(c1)sc1nc(-c3ccccc3)c(-c3ccsc3)n12`, the growth is 13.8% in the test on K-562 leukemia; 52.3% with MDA-MB-231 breast; -13.3% (active) in the test with RXF 393 renal; 54.3% in the test on SF-268 CNS; -20% (active) with SF-295 CNS; 2.07% (active) in the test with SF-539 CNS. For the same molecule, the growth in the test on UACC-257 melanoma was 39.7%; in the test on M14 melanoma it was 15.6%; with HCT-15 colon, 30.5%; in the test with HT29 colon, -5.75% (active); with SNB-75 CNS it was 6.18% (active); with SNB-19 CNS it was 40.8%. The growth in the test on PC-3 prostate is 16.6%; in the test with SK-MEL-5 melanoma, 9.67% (active); in the test with UACC-62 melanoma, 36.3%; in the test on LOX IMVI melanoma it was 40.3%; in the test on SK-MEL-28 melanoma, 60.7%; in the test with SK-MEL-2 melanoma, 5.47% (active).
Regarding `O=C(CCCCC[P+](c1ccccc1)(c1ccccc1)c1ccccc1)NC(COC(=O)C(Cl)Cl)(COC(=O)C(Cl)Cl)COC(=O)C(Cl)Cl`, the growth in the test with K-562 leukemia is 98.2%; in the test with MDA-MB-231 breast, 111%; in the test on RXF 393 renal, 101%; in the test on SF-268 CNS, 103%; in the test with SF-295 CNS, 99%; with SF-539 CNS, 107%. For the same molecule, the growth in the test with UACC-257 melanoma is 97.5%; in the test with M14 melanoma it was 102%; with HCT-15 colon it was 99%; with HT29 colon, 96.6%; with SNB-75 CNS, 103%; in the test on U251 CNS, 97.1%. Besides, the growth is 90.5% with PC-3 prostate; 92.4% in the test with SK-MEL-5 melanoma; 98% in the test on UACC-62 melanoma; 102% in the test on LOX IMVI melanoma; 108% in the test with SK-MEL-28 melanoma; 100% in the test with SK-MEL-2 melanoma.
With `CCCCCCCCCCCCCCCCCC(=O)OCCCCCCC`, the growth is 115% in the test on MALME-3M melanoma; 98.7% in the test on MDA-MB-231 breast; 96.4% with RXF 393 renal; 94.9% in the test with SF-268 CNS; 99.9% in the test on SF-295 CNS; 112% in the test with SF-539 CNS. Moreover, the growth in the test on UACC-257 melanoma was 109%; with M14 melanoma, 108%; with HCT-15 colon, 95.5%; in the test on HT29 colon, 102%; in the test on SNB-75 CNS, 98.3%; with SNB-19 CNS, 116%. Besides, the growth with U251 CNS was 100%; with PC-3 prostate, 92.9%; in the test with SK-MEL-5 melanoma it was 110%; in the test on UACC-62 melanoma it was 110%; with LOX IMVI melanoma it was 96.5%; in the test with SK-MEL-28 melanoma, 122%. The growth in the test with SK-MEL-2 melanoma is 127%.
For `CCN(CC)CCOc1nc2ccccc2c2c1-c1ccc(OC)cc1C2=O`, the growth is -17.8% (active) in the test with K-562 leukemia; 10.7% with MDA-MB-231 breast; 3.35% (active) with RXF 393 renal; -6.65% (active) in the test with SF-268 CNS; -7.99% (active) in the test on SF-295 CNS; 29.2% in the test on SF-539 CNS. The growth in the test on UACC-257 melanoma was -18.8% (active); in the test on M14 melanoma, -53.3% (active); with HCT-15 colon, 2.9% (active); in the test on HT29 colon it was -12.9% (active); in the test on SNB-75 CNS it was 1.69% (active); in the test on U251 CNS it was -10.8% (active). Also, the growth with PC-3 prostate was 7.51% (active); with SK-MEL-5 melanoma, -84% (active); with LOX IMVI melanoma, -47.2% (active); in the test with SK-MEL-28 melanoma, 4.25% (active); in the test on SK-MEL-2 melanoma, -2.62% (active).
As for `O=C(CNC(=O)OCc1ccccc1)NCC(=O)Oc1ccc([N+](=O)[O-])cc1`, the growth in the test with K-562 leukemia was 117%; in the test on MDA-MB-231 breast, 106%; in the test on RXF 393 renal, 117%; with SF-268 CNS, 108%; in the test with SF-295 CNS, 103%; in the test with SF-539 CNS, 104%. Also, the growth was 89.5% in the test with M14 melanoma; 98.7% with HT29 colon; 109% with SNB-75 CNS; 111% with SNB-19 CNS; 11.8% in the test with U251 CNS; 89.8% with PC-3 prostate. In addition, the growth in the test with SK-MEL-5 melanoma is 98.1%; in the test with UACC-62 melanoma it was 107%; in the test on LOX IMVI melanoma, 87.6%; in the test with SK-MEL-28 melanoma, 104%.
Regarding `O=C(O)CN1C(=O)c2cccc3cccc(c23)C1=O`, the growth is 102% in the test on MALME-3M melanoma; 85.1% in the test with MDA-MB-231 breast; 122% with SF-268 CNS; 99.7% in the test with SF-295 CNS; 98.7% in the test on SF-539 CNS; 98.2% in the test with UACC-257 melanoma. For the same molecule, the growth in the test with M14 melanoma is 99.6%; in the test with HCT-15 colon, 108%; in the test on HT29 colon it was 100%; in the test with SNB-75 CNS it was 89.4%; in the test on SNB-19 CNS, 99.2%; with U251 CNS, 97.4%. Further, the growth was 104% in the test on PC-3 prostate; 106% with SK-MEL-5 melanoma; 100% in the test with UACC-62 melanoma; 98.6% with LOX IMVI melanoma; 109% in the test with SK-MEL-28 melanoma; 111% in the test on SK-MEL-2 melanoma.
Consider `O=C1OCC2=C1C(c1cccc(Br)c1)c1cc3c(cc1N2CCO)CCC3` (stereo not drawn), for which the growth in the test on K-562 leukemia was 19.4%; with MDA-MB-231 breast, -13% (active); in the test on RXF 393 renal, 29.5%; with SF-268 CNS, 14.4%; in the test on SF-295 CNS it was -9.25% (active); in the test with SF-539 CNS, -1.5% (active). In addition, the growth in the test on M14 melanoma is 12.8%; with HCT-15 colon it was 8.3% (active); in the test with HT29 colon, -12.1% (active); in the test on SNB-75 CNS, 37.5%; in the test on SNB-19 CNS, 28.8%; in the test on U251 CNS it was 5.68% (active). Also, the growth is 22.4% in the test on PC-3 prostate; -12.6% (active) with SK-MEL-5 melanoma; 20.2% in the test on UACC-62 melanoma; 15.5% with LOX IMVI melanoma; 62% with SK-MEL-28 melanoma.
As to `CO/N=C(/C(=O)NC1C(=O)N2C(C(=O)O)=C(COC(N)=O)CSC12)c1ccco1` (stereo not drawn), the growth in the test on MALME-3M melanoma was 94.3%; in the test on MDA-MB-231 breast, 107%; with SF-268 CNS, 124%; in the test with SF-295 CNS it was 105%; with SF-539 CNS it was 100%; in the test with UACC-257 melanoma, 104%. Also, the growth in the test with M14 melanoma was 102%; in the test with HCT-15 colon it was 104%; with HT29 colon it was 111%; in the test with SNB-75 CNS, 91.6%; in the test with SNB-19 CNS it was 95.5%; with U251 CNS, 107%. The growth in the test with PC-3 prostate was 101%; with SK-MEL-5 melanoma it was 110%; in the test with UACC-62 melanoma, 103%; with LOX IMVI melanoma, 102%; in the test on SK-MEL-28 melanoma, 114%; with SK-MEL-2 melanoma it was 100%.
Take `O=C(NN1C(=O)CSC1c1ccc(Cl)cc1)c1cccnc1` (stereo not drawn): the growth was 88.8% in the test on MALME-3M melanoma; 156% with MDA-MB-231 breast; 97% in the test with SF-268 CNS; 78.3% in the test with SF-295 CNS; 105% with SF-539 CNS; 112% with UACC-257 melanoma. Besides, the growth was 84.1% with M14 melanoma; 119% in the test with HCT-15 colon; 109% with HT29 colon; 110% with SNB-75 CNS; 113% with SNB-19 CNS; 99.5% in the test with U251 CNS. Also, the growth with PC-3 prostate was 93.6%; with SK-MEL-5 melanoma, 102%; in the test on UACC-62 melanoma it was 125%; in the test on LOX IMVI melanoma, 102%; in the test with SK-MEL-2 melanoma it was 109%.
